# Screen size: about 2,000 compounds; about 250 (12%) were called active. Many of the other results were omitted from the sample, so actives are more common in it than they were. Values without a mark were called inactive. No stated cut-off is given here; in the data, active means hERG blockade below about -20% or above about 20%; inactive means in between.
# Target: Voltage-gated inwardly rectifying potassium channel KCNH2 (Homo sapiens) (UniProt Q12809)
# Test: KCNH2 potassium channel function modulators, cell-based (AID 376);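 further: 0% = buffer alone and 100% = reference blocker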
# Conditions: hERG-expressing cells, channel activity single-concentration screen; concentration not given here
# Voltage-gated inwardly rectifying potassium channel KCNH2 (Homo sapiens), sequence (Q12809 whole entry, looked up): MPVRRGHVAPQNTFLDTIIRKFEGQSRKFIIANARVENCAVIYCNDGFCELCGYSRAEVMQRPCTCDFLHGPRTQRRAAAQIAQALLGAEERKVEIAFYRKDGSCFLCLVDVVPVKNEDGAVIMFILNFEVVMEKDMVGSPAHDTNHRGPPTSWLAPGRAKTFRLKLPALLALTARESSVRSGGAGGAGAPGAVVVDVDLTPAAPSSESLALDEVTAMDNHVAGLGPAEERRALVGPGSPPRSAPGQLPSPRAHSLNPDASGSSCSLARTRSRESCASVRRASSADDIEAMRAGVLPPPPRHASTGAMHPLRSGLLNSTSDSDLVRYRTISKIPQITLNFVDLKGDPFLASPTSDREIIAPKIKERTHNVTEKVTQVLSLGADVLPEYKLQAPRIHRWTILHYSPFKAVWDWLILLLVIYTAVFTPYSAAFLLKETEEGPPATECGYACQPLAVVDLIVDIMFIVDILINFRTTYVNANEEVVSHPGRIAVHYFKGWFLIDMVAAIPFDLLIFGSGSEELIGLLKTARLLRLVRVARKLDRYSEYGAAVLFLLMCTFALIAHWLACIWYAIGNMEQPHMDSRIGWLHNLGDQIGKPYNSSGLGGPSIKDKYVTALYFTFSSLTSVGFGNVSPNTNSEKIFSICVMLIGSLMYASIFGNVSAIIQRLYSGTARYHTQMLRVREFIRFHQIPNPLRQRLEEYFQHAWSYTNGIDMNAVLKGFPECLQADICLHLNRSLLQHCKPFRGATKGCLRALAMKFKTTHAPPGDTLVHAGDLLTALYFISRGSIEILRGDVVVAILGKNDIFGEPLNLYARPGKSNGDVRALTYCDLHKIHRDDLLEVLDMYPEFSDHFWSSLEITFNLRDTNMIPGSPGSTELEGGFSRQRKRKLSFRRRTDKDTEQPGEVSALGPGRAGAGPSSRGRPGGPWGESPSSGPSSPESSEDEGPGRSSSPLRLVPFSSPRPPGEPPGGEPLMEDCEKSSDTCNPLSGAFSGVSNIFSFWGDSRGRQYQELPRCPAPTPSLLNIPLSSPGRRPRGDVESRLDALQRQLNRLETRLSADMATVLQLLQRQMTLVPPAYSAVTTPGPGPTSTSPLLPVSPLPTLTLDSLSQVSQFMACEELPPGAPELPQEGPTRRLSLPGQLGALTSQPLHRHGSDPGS
row,SMILES,hERG blockade
1,O=c1[nH]c(SCc2cccc([N+](=O)[O-])c2)nc2nc[nH]c12,7.87%
2,CN(C)CCCNc1ncnc2nc[nH]c12,3.18%
3,Nc1nccc(Nc2ccc(S(N)(=O)=O)cc2)n1,20.2% (active)
4,O=C(O)Cc1cccc2c(=O)cc(-c3ccccc3)oc12,-7.46%
5,CN1CCC(CN2c3ccccc3Sc3ccccc32)C1 (stereo unspecified),42.9% (active)
6,Nc1nc(C(=O)O)c(N=Nc2ccccc2)c(=O)[nH]1,33.3% (active)
7,c1ccc(-c2ccc(-c3ccc(C4=NCCN4)cc3)o2)cc1,134% (active)
8,Cc1cccc(Cl)c1NCC(O)CN1CCN(C)CC1 (stereo unspecified),-2.1%
9,O=C(O)CC(C(=O)O)C1c2ccccc2-c2ccccc21 (stereo unspecified),14.3%
10,Cc1cc(=O)[nH]c(N=C(N)Nc2ccc(Cl)cc2)n1,-17.7%
11,NC1(C(=O)OCc2ccccc2)CCCC1,15.7%
12,CC12CCC3c4ccc(O)cc4CCC3C1CCC2OP(=O)(O)O (stereo unspecified),-3.7%
13,CC(C)(C)c1ccc(OCC(=O)O)c(Cl)c1,-5.3%
14,Cc1ccc(S(=O)(=O)OC2CC(C(C)(C)C)CCC2c2ccccc2)cc1 (stereo unspecified),2.36%
15,NC(CSC(=O)c1ccccc1)C(=O)O (stereo unspecified),8.51%
16,CC(C)N(CC(=O)O)CC(=O)O,7.91%
17,CN(C)CCNc1nc2c(c(=O)n(C)c(=O)n2C)n1C,34% (active)
18,N=C(N)SCc1cc(Cl)cc(Cl)c1O,12.3%
19,c1cnc2c(c1)ccc1cccnc12,56.6% (active)
20,CN(C)CCCN1c2ccc3ccccc3c2Sc2cccc(Cl)c21,30.4% (active)
21,O=[N+]([O-])c1ccc(NN=C2c3ccccc3Cc3ccccc32)c([N+](=O)[O-])c1,8.87%
22,N=C1C=CC(=C(c2ccc(N)cc2)c2ccc(N)cc2)C=C1,9.77%

row,SMILES,hERG blockade
1,COc1ccc2cc(C(=O)CCC(=O)O)ccc2c1,-0.161%
2,O=S(=O)(O)c1ccc(N=Nc2ccc3c(S(=O)(=O)O)cccc3c2O)c2ccccc12,14.9%
3,COc1ccc(C(=O)CCN(C)C)c2ccccc12,7.02%
4,O=C(O)c1cccc(S(=O)(=O)NCCO)c1,-15.6%
5,CC(CCN)(CCN)[N+](=O)[O-],-18.2%
6,NCC1OC(n2cnc3c(=O)[nH]c(N)nc32)C(O)C1O (stereo unspecified),5.66%
7,O=C(O)CCC(=O)c1ccc[nH]1,1.12%
8,CC(=O)Nc1ccccc1C=C1c2ccccc2-c2ccccc21,-13.9%
9,Nc1ccccc1SCc1csc(-c2ccc(Cl)cc2)n1,4.83%
10,CC(=NNC1=NCCN1)c1cn(C2=NCCN2)nc1C,48.8% (active)
11,NC(=O)C1CCCN1Cc1ccc2c(c1)OCO2 (stereo unspecified),-14.4%
12,OC(COc1ccccc1)CN1CCCCC1 (stereo unspecified),-2.64%
13,O=C(O)CNc1ccc(C(=O)O)cc1,1.76%
14,Cc1cc(Cl)nc2ccc(Cc3ccc4nc(Cl)cc(C)c4c3)cc12,-16.7%
15,CC(CS(=O)(=O)Cc1ccccc1)C(N)=O (stereo unspecified),3.43%
16,NC(N)=NN=Cc1ccc(C2CCNCC2)cc1,6.62%
17,O=C(O)CC(Cc1ccccc1Cl)C(=O)O (stereo unspecified),9.3%
18,COc1cccc2c1C(=O)c1c(O)c3c(c(O)c1C2=O)CC(O)(C(=O)CO)CC3OC1CC(N)C(O)C(C)O1.[W] (stereo unspecified),0.939%
19,O=C1CSC2(CCN(CCCN3c4ccccc4Sc4ccc(Cl)cc43)CC2)N1,10.1%
20,O=C1CCC(c2ccccc2)=NN1c1nc2ccccc2s1,-9.74%
21,CC1(CC(=O)O)OC2CCCCCC2O1 (stereo not drawn) (tested in a mixture with another compound),1.56%
22,Oc1ccc(Cl)cc1C=Nc1cnc2ccccc2c1,9.11%

row,SMILES,hERG blockade
1,Cn1ccnc1CC(C)(O)c1ccccc1 (stereo unspecified),-2.58%
2,O=C(O)c1nnsc1COCc1ccccc1,7.88%
3,C=CCSc1nc2c(N)ncnc2n1C1OC(CO)C(O)C1O (stereo unspecified),-7.69%
4,CC(CCCC1SCC2NC(=O)NC21)C(=O)O (stereo unspecified),6.78%
5,CCCn1cnc2c(SCC(=O)O)nc(N)nc21,4.79%
6,Cc1ccc(N=Nc2c(O)c3ccccc3[nH]c2=O)c(S(=O)(=O)N(C)C)c1,7.5%
7,CC(=O)C(C)CCOC1(C)OCCC1C (stereo unspecified),-22.8% (active)
8,O=C(O)c1ccc([N+](=O)[O-])c(P(=O)(O)O)c1,-6.85%
9,NCC(O)CSCc1ccc(Cl)cc1 (stereo unspecified),-14.3%
10,COc1cccc2c1C(CO)N1C(C#N)C3CC(C(=O)O)C(C1C2)N3C (stereo unspecified),-24.5% (active)
11,CC(CCC(=O)O)C(=O)O (stereo unspecified),2.86%
12,NNC(=O)c1ccc(OCc2nc3ccccc3[nH]2)cc1,0.772%
13,O=Nc1c(O)[nH]c2ccccc12.O=Nc1c(O)[nH]c2ccccc12.[Cu],0.0535%
14,CC[N+](C)(CC)CCN1C(=O)c2ccccc2S1(=O)=O,-0.137%
15,Cc1ccc(S(=O)(=O)Nc2ccccc2C=O)cc1,5.12%
16,CSc1ccc(NC(=O)C2CCCCC2C(=O)O)cc1 (stereo unspecified),10.7%
17,NC(=S)SCCC(=O)O,0.17%
18,Nc1nc(N)c(N=Nc2ccc(C(=O)O)c(O)c2)c(N)n1,12.4%
19,Cc1cn(CCC(N)C(=O)O)c(=O)[nH]c1=O (stereo unspecified),2.71%
20,N=C(CC(=O)Nc1ccccn1)c1ccccc1,-21.8% (active)
21,CN(C)CCNc1ccccn1,5.77%
22,CC(CCC(=O)O)C1CCC2C3C(O)CC4CC(O)CCC4(C)C3CC(O)C12C (stereo unspecified),5.61%

row,SMILES,hERG blockade
1,Cn1c(=S)c2[nH]c(SCCN3C(=O)c4ccccc4C3=O)nc2n(C)c1=O,13.4%
2,O=C1c2ccccc2C(=O)c2c1ccc(N1C(=O)c3ccccc3C1=O)c2-c1c(N2C(=O)c3ccccc3C2=O)ccc2c1C(=O)c1ccccc1C2=O,15.5%
3,Cc1ccc(S(=O)(=O)Nc2cc(=O)[nH]c3c2CCC3)cc1,15.4%
4,Oc1c(C(O)(c2ccccc2)c2ccc3ccccc3c2O)ccc2ccccc12,50.7% (active)
5,COc1cc2c(cc1OC)C(CCN)=NCC2,26.9% (active)
6,Nc1ncnc2c1ncn2C1OC(CO)C(O)C1N (stereo unspecified),13.4%
7,Cc1cc(=Nc2ccc3c(c2)c(N)cc(C)[n+]3C)nc(N)n1C,30.2% (active)
8,COC(=O)CCC(C)C1CCC2C3CCC4CC5CCC4(C)C3(O5)C(Br)C(Br)C12C (stereo unspecified),5.42%
9,Clc1ccc2c(c1)N(CCCN1CCCC13CCCCC3)c1ccccc1S2,4.63%
10,Cc1c2cnccc2c(C)c2c1c1ccccc1n2CCOC(=O)c1ccccc1,17.4%
11,Cn1c(=O)c2c(nc(NCCNc3nc4c(c(=O)n(C)c(=O)n4C)n3C)n2C)n(C)c1=O,-7.81%
12,NCCSCc1ccccc1Cl,6.42%
13,O=C(O)CN(CCN(CC(=O)O)CC(=O)O)CC(=O)O.[Cu+2],1.62%
14,Cn1c(=O)c2[nH]c(C3CC(=O)CC(c4nc5c([nH]4)c(=O)n(C)c(=O)n5C)N3)nc2n(C)c1=O (stereo unspecified),-8.89%
15,N=C(N)SCc1ccc(Cl)cc1Cl (tested in a mixture with another compound),30.7% (active)
16,Cc1ccc(C(N)=Nc2ccccc2)cc1,8.7%
17,CN(C)S(=O)(=O)c1ccc(Nc2ccc(O)c3c2C(=O)c2c([N+](=O)[O-])ccc(O)c2C3=O)cc1,64.1% (active)
18,O=CN1CCN(CC(O)CN2CCCCC2)CC1 (stereo unspecified),-4.54%
19,C[N+](C)(C)C(Cc1c[nH]c(=S)[nH]1)C(=O)O (stereo unspecified),-14%
20,O=C(O)CCNCC(=O)O,2.22%
21,COc1ccc(C(Nc2ccccn2)c2cc(C(C)(C)C)cc(C(C)(C)C)c2O)cc1 (stereo unspecified),9.88%
22,S=C(CSc1ccccc1)Nc1cccc2ccccc12,-7.05%

row,SMILES,hERG blockade
1,CC1=NN(c2ccccc2)C(=O)C1N=Nc1ccc(S(N)(=O)=O)cc1 (stereo unspecified),14.6%
2,OCC1OC(n2cnc3c(SCc4ccccc4)ncnc32)C(O)C1O (stereo unspecified),22.8% (active)
3,CC(Br)C(=O)c1ccc2cc(Br)c3ccccc3c2c1 (stereo unspecified),8.72%
4,Cc1c(O)c(Br)c(C)c(O)c1Br (tested in a mixture with another compound),12.5%
5,N=C(N)c1ccc(C=Cc2ccc(C(=N)N)cc2)cc1,30.2% (active)
6,Cn1c(=O)c2[nH]c(CCCCC(=O)O)nc2n(C)c1=O,-14.9%
7,CC(CC(=O)O)C(C(=O)O)C(=O)O (stereo unspecified),2.78%
8,O=C(O)c1cc(-c2ccc(-c3ccccc3)cc2)nc2cc3ccccc3cc12,12.2%
9,Cn1c(=O)c2[nH]c(CCS)nc2n(C)c1=O,5.6%
10,O=C(O)c1ccccc1C1c2ccccc2Oc2ccccc21,12.2%
11,O=C(O)CSc1ncccc1[N+](=O)[O-],-20.2% (active)
12,CN(C)CC1CCCC(CN(C)C)C1=O (stereo unspecified),-6%
13,NC(Cc1ccnnc1)C(=O)O (stereo unspecified),-0.431%
14,O=C1c2ccccc2C(=O)N1CC1(C(=O)O)NCCS1(=O)=O (stereo unspecified),4.44%
15,O=C(O)C(=Cc1ccnc2ccccc12)C(=O)O,3.04%
16,CC(C)(N=NC(C)(C)C(=N)N)C(=N)N,63.7% (active)
17,Cn1c(=O)c2[nH]c(CCCCc3nc4c([nH]3)c(=O)n(C)c(=S)n4C)nc2n(C)c1=S,-1.88%
18,O=[N+]([O-])c1cccc(C=NNc2ccc3ccccc3n2)c1O,26.8% (active)

# — PubChem BioAssay AID376 (PDSP, 2006)
